Screening results deposited in PubChem by National Center for Advancing Translational Sciences (NCATS).
The entries come from a sample that favours hits as a whole.
Pf Dd2 inh – qHTS Primary assay for Inhibitors of Plasmodium falciparum Dd2 growth in vitro | 120,000 compounds, 4.3% hits | AID 1347417, 2020 | Potency, µM (titrated, usually from 28.9 µM), inactives show at the top dose activity, negative = inhibition, usual class: inhibitors | P. falciparum Dd2 growth, SYBR Green, 72 h; active = well fitted inhibition curve with a large enough effect;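 also: plate controls were DMSO vehicle for no effect and reference drug for full effect; nearly all actives have a fitted effect of over 65% in size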
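Infected erythrocytes (Dd2, 0.3% parasitemia, 2.5% hematocrit final) are added to compound in RPMI-1640/Albumax II medium, grown 72 h at 37C in low oxygen, then lysed with saponin/Triton-X containing SYBR Green and read by fluorescence.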
Starred values were filed as active, the others as inactive; i = inactive; [ ] = dose if it differs, or a comment. Potency is read from the fitted curve at half-maximal effect.

SMILES | Pf Dd2 inh
CCOc1ccccc1C(=O)N[C@@H]1CN(Cc2ccncc2)C[C@H]1CN(C)C | 5µM*
CNC(=O)[C@@H]1C[C@@H](O)CN1C1CCN(C(=O)CCc2nc3ccccc3s2)CC1 | 10%
CN1CCN(C(=O)N2CCC(c3nccn3CC3CC3)CC2)CC1 | 12%
CC(C)N[C@H]1C[C@@H](Cc2cc(COc3ccccc3)on2)C1(C)C | 11µM*
CN1C(=O)Cc2ccccc2C1C(=O)NCc1ccc(F)cc1Cl (stereo not given) | -2%
O=C1CO[C@H]2CN(Cc3ccc4c(c3)OCO4)C[C@H]2N1Cc1ccc(F)cc1 | 10µM*
O=C(NCCCN1CCCCC1)c1ccc2c(c1)sc1nc(-c3ccc(F)cc3)cn12 | 2.8µM*
COc1ccc(OC)c(S(=O)(=O)N2C[C@@H](Oc3cccnc3)C[C@H]2C(N)=O)c1 | 11%
COc1ccc(CN2CC3(COCC2=O)CN(c2ccc(C(F)(F)F)cn2)C3)cc1F | i
COc1ccc(NC(=O)c2c(NCc3ccc(C)o3)sc3c2CCCCC3)c(OC)c1 | 11µM*
O=S(=O)(c1cnc[nH]1)N1CCC(c2nc(-c3ccccc3)no2)C1 (stereo not given) | 7%[5.79 µM]
Cn1nc(-c2ccccc2F)c2cc(C(=O)NCc3ccc(Cl)cc3)sc21 | i
CC(=O)NC[C@H]1CCN(C(=O)c2ccc(C(F)(F)F)cc2)C[C@H]1N(C)C | 22%
COc1cc(F)cc(-c2cnc3[nH]cc(CC(=O)N4CCOCC4)c3c2)c1 | -35%[44.1 µM]
COc1ccc2[nH]cc(CCNC(=O)Nc3ccccc3)c2c1 | 20%
COc1ccccc1C(=O)NC(=O)Nc1ccc(-n2nc(C(F)(F)F)cc2C(F)(F)F)cc1 | 11µM*
O=S(=O)(c1ccccc1Cl)N1CCCC1c1nncn1C1CCCC1 (stereo not given) | -25%
O[C@@H]1CCN(Cc2nc(C3(O)CCN(Cc4ccccc4F)CC3)cs2)C1 | -17%[44.1 µM]
COc1cccc(CN2CC[C@@H](CO)N(C)c3cccnc3C2)c1 | i
CN1Cc2cccn2CC1CNC(=O)Cc1cccc(F)c1 (stereo not given) | -25%
Cc1ccc(C(=O)/C=C/c2cn(CC(O)CN3CCc4ccccc43)c3ccccc23)cc1 (stereo not given) | 5.6µM*
CCCOc1cc(C)c2c(c1C)C[C@H]([C@H](C)C(=O)NCCOC)CC2 | -9%[44.1 µM]
O=C(O)c1cn2ccnc(-c3ccc(F)cc3)c2n1 | -13%
COc1ccc(NC(=O)c2sc3nc(C)c(C(=O)Nc4ccc(C)cc4C)c(-c4sccc4C)c3c2N)cc1 | 3.2µM*
O=[S+]([O-])(c1ccccc1)N1CC(Oc2ccc3c(c2)OCO3)C1 | -6%
SMILES | Pf Dd2 inh
Cc1cc(C)n(Cc2ccc(C(=O)N3CC4CC(C3)[C@H]3CCCC(=O)N3C4)o2)n1 (stereo not given in full) | -11%
Cc1ncccc1C(=O)NCC(=O)N1CCCCCNC(=O)CC1c1ccccc1 (stereo not given) | 14%
CC(C)c1noc(C2CCCN(Cc3ccccc3)CCC(=O)NCC2)n1 (stereo not given) | 4.5µM*
CCN1C(=O)C2CC3(CCN(C(=O)c4ccc(OC)nc4)CC3)CN2C1=O (stereo not given) | -21%
CN(c1ccccc1)c1cc(=O)c2ccnc(NCCc3ccccn3)c2o1 | i
O=C(N[C@@H]1CN(C(=O)Cn2c(=O)oc3ccccc32)CC[C@@H]1CO)C1CC1 | 11%
C#CCNC(=O)[C@@H]1Cc2cn(Cc3nccn3C)c3cccc(c23)[C@H](CC(C)C)N1 | 10µM*
CNc1nc2c(c(C(=O)N3CCCC3)n1)CN(C(=O)Cn1nccc1C)CC2 | -6%
CCc1ccc(S(=O)(=O)c2c(C(=O)c3ccc(C)c(C)c3)cnc3ccccc23)cc1 | 4µM*
Cc1noc(C2CC3(CCN(C(=O)CCC4CCCC4)CC3)CN2C)n1 (stereo not given) | 4.5µM*
COc1cccc(C(CC(=O)NCCc2ccc(OC)c(OC)c2)c2c[nH]c3ccccc23)c1 (stereo not given) | -16%
O=C1CC(c2ccccc2)N(C(=O)C2CC2)CCCCCCN1 (stereo not given) | -9%
CC(=O)N1C[C@@H]2CCCN3CCC[C@@H]([C@H]23)[C@H]1CCCC(=O)NC(C)C | i
COCc1cc(Cn2cc(-c3cncnc3)nn2)[nH]n1 | -6%
CCc1nc(-c2c3n(c(=O)n(Cc4ccccc4OC)c2=O)CCCCC3)no1 | i
Cc1cc(C)c(NC(=O)Cn2c(=O)n(Cc3ccccc3)c(=O)c3c(C)c(C(=O)N(C)C)sc32)c(C)c1 | -27%
CCc1nncn1C1CCN(S(=O)(=O)c2cc(F)ccc2C)CC1 | 2%
CCOc1ccc2c(c1)c(=O)c(S(=O)(=O)c1ccc(C)cc1)cn2Cc1ccccc1Cl | 13µM*
CCOc1ccccc1NC(=O)C1CC(=O)N(c2n[nH]c3ccccc23)C1 (stereo not given) | -14%
O=C(c1ccoc1)N1CCC2(CC1)CC(N(Cc1ccc(F)cc1)C1CC1)CCO2 (stereo not given) | 13µM*
Cc1ccc(Cl)cc1N1CCN(C(=O)C2CCN(S(=O)(=O)c3c(C)noc3/C=C/c3ccccc3F)CC2)CC1 | -11%
O=C1CC(c2noc(Cc3ccc(F)cc3)n2)CN1c1ccc(F)c(Cl)c1 (stereo not given) | -1%
COc1ccc(CC(=O)Nc2ccc([C@@H](O)[C@H]3COCC(=O)N3Cc3ccccc3F)cc2)cc1 | -6%
CN(C)C[C@@H]1CN(C)C[C@H]1NC(=O)c1ccc(Cn2ccnc2)o1 | -6%
COc1cccc(CN2CC[C@H]3COC(=O)N3c3cc(F)ccc3C2)c1 | i
SMILES | Pf Dd2 inh
Cc1cc(CNS(=O)(=O)c2ccc3c(c2)CCN(C(=O)C(O)C(C)C)C3)no1 (stereo not given) | -5%
Cc1oc(-c2ccccc2Cl)nc1CSc1nncn2c1cc1occc12 | -23%
O=C(c1ccc2[nH]ccc2c1)N1CCCN(c2cc(-c3ccc(F)cc3)[nH]n2)CC1 | -19%
COC(=O)C[C@@H]1CCN(C(=O)COc2ccccc2)C[C@@H]1CC1=NCCc2cc(OC)c(OC)cc21 | i
CCSc1nn(CC(=O)Nc2ccc(C(=O)OC)cc2)c(N)c1S(=O)(=O)c1ccc(C)cc1 | -15%
Clc1ccccc1CNc1nc2ccccc2c2nc(-c3ccccc3)nn12 | i
CN(Cc1ccco1)C(=O)c1ccc(-c2ccc(N3CCCCCC3)nc2)cc1 | -19%
COc1ccccc1NC(=O)[C@@H]1COCC(=O)N1Cc1ccc(OC)c(OC)c1 | 37%
COc1ccc(-c2cc(N3CCCN(C(=O)CCCc4ccccc4)CC3)n[nH]2)cc1 | 2.2µM*
CNC(=O)[C@H]1C[C@H](Oc2cccnc2)CN1C(=O)NCc1ccc(C)cc1 | -22%
COc1cccc(N2C(=O)NC(=NC3CCCC3)C23CCCN(C(=O)c2ccccc2F)C3)c1 (stereo not given) | 13%
Cc1cc(S(=O)(=O)NCCc2noc(-c3ccccc3)n2)ccc1Cl | i
COc1ccccc1C(=O)N1CCC(c2nnc3n2C(C(=O)O)CC3)CC1 (stereo not given) | 15%
COc1ccc(CNC(=O)c2cc3cc4ccc(C)cc4nc3o2)cc1 | i
COc1ccc(-c2noc(CSc3nnc(C)n3-c3ccc(C)cc3)n2)cc1OC | -10%
CC(=O)NC1(C)CCN(Cc2ccccc2-c2ccccc2Oc2ccccc2)C1 (stereo not given) | 5µM*
CCc1ccc(C2Sc3ccccc3NC3=C2C(=O)c2ccccc23)cc1 (stereo not given) | 2µM*
COCCN1C(=O)CC[C@]2(C(=O)N(C)CCc3ccncc3)CCCC[C@@H]12 | -18%
CN1CCN(C(=O)c2cc3n(n2)CC(c2ccc(Br)cc2)OC3)CC1 (stereo not given) | i
Cc1nc(C2CCCN(C(=O)CCCN)C2)cc(N2CCOCC2)n1 (stereo not given) | -10%
